{"source": "PubChem BioAssay AID1037", "about": "(National Center for Advancing Translational Sciences (NCATS), 2008)", "assay": "NSCLC 2 Cell Viability Secondary Assay for qHTS Assay for Epigenetic Modulators", "details": "NSCLC 2 viability, MTS absorbance, 4 days", "from_the_text": "NIH Molecular Libraries Screening Centers Network [MLSCN] NIH Chemical Genomics Center [NCGC] MLSCN Grant: 1 X01 MH079860-01 Assay Provider: Elisabeth D. Martinez, University of Texas SW Medical Center NCGC Assay Overview: This secondary assay characterizes selected actives identified in the qHTS of the Locus Derepression (LDR) assay (PubChem AID 597). The LDR assay detects the derepression of a GFP reporter that is stably integrated in a region of the genome of murine c127i mammary cells that is presumably silenced. Compounds that cause derepression of the locus to express GFP are identified by enumerating GFP positive cells using a laser-scanning microplate cytometer. […] NSCLC 2 cell viability was measured using Cell Titer 96 AQueous One (Promega), an assay which detects the ability of metabolically active cells to reduce a tetrazolium salt substrate (MTS), into a soluble formazan product that can be measured by colorimetry.\nNCGC Assay Protocol Summary NSCLC 2 cells were plated in 96-well flat bottom tissue culture dishes (Corning) and grown overnight at 37 C and 5% CO2, then treated with compounds, incubated 4 days, and assayed for viability using the Cell Titer 96 AQueous One kit (Promega) according to the manufacturer's protocol. Absorbance at 490 nm and 650 nm (reference) was measured by a Spectra Max (Molecular Devices). […]", "note": "Calls of active or inactive are those of the source. Calls follow the shape of the full dose curve."}
{"smiles": "CN1CSC(=S)N(C)C1", "values": [{"measurement": "outcome", "result": "inactive"}]}
